SMILES strings stand for the structures. “And” between values parts separate entries of the source, which are not always exact repeats. Identical values can stand only once. In all, about 16,000 compounds went through this assay and about 4,000 (25%) were called active. Roughly 26% stayed inconclusive and do not appear here. Calls follow the shape of the dose curve; as a rule, active = well fitted curve in the direction sought with a large enough effect; inconclusive = small, poorly fitted or top-dose-only effect, or effect the other way; inactive = no such curve, though single readings can be large or run the other way. A selection follows. A structure can be active in one record and inactive in another.
% is scaled to controls: 0 for no effect and ±100 for the full control effect.

In the assay the target is Cytochrome P450 2C9 (Homo sapiens) (UniProt P11712). As to the kind of experiment: Cytochrome panel assay with activity outcomes. The following applies: recombinant CYP, pro-luciferin dealkylation, luminescence, p450-cyp2c9; series mostly up to 57.1 µM.
Cytochrome P450 2C9 (Homo sapiens), sequence (P11712 whole entry, looked up): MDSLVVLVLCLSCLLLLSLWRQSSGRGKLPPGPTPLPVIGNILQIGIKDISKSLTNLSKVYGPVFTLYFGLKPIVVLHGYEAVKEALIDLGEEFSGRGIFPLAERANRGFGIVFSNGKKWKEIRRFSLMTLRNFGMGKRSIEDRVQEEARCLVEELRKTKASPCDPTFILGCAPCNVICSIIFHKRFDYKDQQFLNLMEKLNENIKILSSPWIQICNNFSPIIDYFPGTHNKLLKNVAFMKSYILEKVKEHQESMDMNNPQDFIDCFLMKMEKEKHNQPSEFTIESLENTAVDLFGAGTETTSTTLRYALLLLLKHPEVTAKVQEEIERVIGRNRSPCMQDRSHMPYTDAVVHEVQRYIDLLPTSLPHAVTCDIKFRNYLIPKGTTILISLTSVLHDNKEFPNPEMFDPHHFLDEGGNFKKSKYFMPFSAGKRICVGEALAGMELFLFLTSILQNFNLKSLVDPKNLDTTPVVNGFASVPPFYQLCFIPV
On to `Cc1ccc(CNC(=O)COC(=O)c2cnccn2)cc1`, for which the AC50 result was “inactive”.

For `COc1ccc(C[C@H](N)C(=O)N[C@@H]2[C@H](O)[C@H](n3cnc4c(N(C)C)ncnc43)O[C@@H]2CO)cc1`, the AC50 result was “inactive”.

Turning to `Cc1ccc(SCCCn2cnc3ccccc3c2=O)cc1`, the AC50 was 12.6 µM (active).

Consider `COc1cc(N)c(Cl)cc1C(=O)CCC1CCN(CCNS(C)(=O)=O)CC1`, for which the AC50 is 0.251 µM (active).

On to `COc1ccc(NC(=O)N2CC[C@@]3(CCCN(C(=O)c4cc(C(F)(F)F)cc(C(F)(F)F)c4)C3)C2)cc1`, for which the AC50 entry was “inactive”.

Turning to `CCOC(=O)CSc1cc(=O)n(C)c2cc(Cl)ccc12`, the AC50 is 14.1 µM (active).

Take `COc1ccc(S(=O)(=O)N2CCC(NC(=O)Nc3ccc(C)cc3)CC2)cc1`: the AC50 result is “inactive”.

For the compound `c1ccc2c(c1)nnn2CN1CCOCC1`, the activity, negative = inhibition is 15.8% [at 11.4 µM] (inactive).

`O=S(=O)(c1cnccc1N1CCN(CCO)CC1)N1CCCC1`: the activity, negative = inhibition was 8.09% [at 11.4 µM] (inactive).

`CN(C)CCCN1CCC2(CCC(C(C)(C)C)CC2)CC1`: the activity, negative = inhibition was 13% [at 11.4 µM] (inactive).

For the compound `Cc1ccc2[nH]c3c(c2c1)CN(C(=O)CN1c2ccc(F)cc2CCC1C)CC3` (stereo not drawn), the AC50 is 10 µM (active).

Take `CO[C@@H]1COC(=O)[C@H](C)NC(=O)C/C=C\[C@@H](C)[C@@H](NS(=O)(=O)c2ccc(C)cc2)COC(=O)C/C=C\[C@@H]1C`: the activity, negative = inhibition is -0.567% [at 11.4 µM] (inactive).

For the compound `Cc1ccccc1-c1nc(Nc2ccncc2)c2ccccc2n1`, the activity, negative = inhibition is -3.63% [at 2.29 µM] (inactive).

For the compound `O=C(O)Cc1cc2ccccc2nc1C(=O)O`, the AC50 entry is “inactive”.

As to `COc1cccc(Nc2ncc3nc(-c4cn(C)c5ccccc45)c(=O)n(CCC#N)c3n2)c1`, the AC50 result was “inactive”.

For the compound `COc1ccccc1CN1CCC2(CC1)CCN(S(=O)(=O)c1ccccc1)CC2`, the AC50 result is “inactive”.

As to `Nc1ccc2[nH]cc(CCC(=O)O)c2c1`, the activity, negative = inhibition was -7.47% [at 11.4 µM] (inactive).

For `C[C@@H](C(=O)Nc1ccc2ccccc2c1)[C@@H]1C[C@@]1(C)[C@@H](NS(=O)(=O)c1ccc(-c2ccccc2)cc1)c1ccccc1`, the AC50 result is “inactive”.

For the compound `O=C(c1ccccc1)N1CCSC1=S`, the AC50 entry is “inactive”.

Regarding `c1ccc2c(Nc3ccncc3)nc(-c3ccoc3)nc2c1`, the activity, negative = inhibition is -11.6% [at 2.29 µM] (inactive).

Regarding `Cc1nn2c(C)nc3sc4c(c3c2nc1=O)CC(C)(C)OC4`, the AC50 entry was “inactive”.

Take `COc1ccccc1-c1nc(NCc2cnc(C)cn2)c2ccccc2n1`: the activity, negative = inhibition is 16.4% [at 2.29 µM] (inactive).

On to `Nc1nc2c(c(=O)[nH]1)N[C@H](CCNc1ccc(C(=O)O)cc1)CN2`, for which the activity, negative = inhibition is 10.2% [at 11.4 µM] (inactive).

As for `COC(=O)[C@@]1(Cc2ccccc2)[C@H]2c3cc(C(=O)N4CCCC4)n(Cc4c(CO)[nH]cc(C)c4=O)c3C[C@H]2CN1C(=O)c1ccccc1`, the AC50 was 1 µM (active).

For `Clc1ccc(Cn2c(-c3cccnc3Cl)nc3ccccc32)c(Cl)c1`, the AC50 is 5.62 µM (active).

With `O=C(c1cccc(F)c1)N1CCC[C@@]2(CCN(Cc3nccs3)C2)C1`, the AC50 is 10 µM (active).

With `COc1ccc(CSc2nnnn2C)cc1[N+](=O)[O-]`, the AC50 entry is “inactive”.

For the compound `O=c1c2ccccc2c(-c2ccccc2)nn1Cc1ccc(Cl)cc1`, the AC50 is 8.91 µM (active).

`Cc1cccc(CNc2cc(-c3ccccc3Cl)ncn2)c1`: the activity, negative = inhibition was 4.64% [at 2.29 µM] (inactive).

On to `CC(C)Nc1cc(C(F)(F)F)nc(-c2ccccn2)n1`, for which the AC50 entry is “inactive”.

`c1ccc(-c2nnc(SCc3nc4ccccc4[nH]3)n2Cc2ccco2)cc1`: the AC50 is 6.31 µM (active).

`CCOC(=O)Nc1ccc(C(=O)Oc2ccccc2)c(O)c1`: the AC50 was 17.8 µM (active).

Regarding `NC(=O)OC[C@H](O)COc1ccc(Cl)cc1`, the AC50 result is “inactive”.

In the case of `Nc1ncnc2nc(N3CCN(CCO)CC3)[nH]c12`, the activity, negative = inhibition was -3.79% [at 11.4 µM] (inactive).

Take `CN(C)CCCO[C@H]1[C@H]([C@H](O)CO)O[C@H]2OC(C)(C)O[C@@H]21`: the AC50 entry was “inactive”.

In the case of `CCc1ccc(N/C(SCc2ccccc2C)=C(/C#N)C(=O)NCc2ccco2)cc1`, the AC50 is 3.16 µM (active).

In the case of `Cc1noc2ncnc(Oc3ccc4ccccc4c3)c12`, the concentration at half-maximal activity (AC50) was 25.1 µM (active).

Turning to `Cc1ccc(S(=O)(=O)N[C@H](C(=O)O)C(C)C)cc1`, the activity, negative = inhibition was -4.41% [at 11.4 µM] (inactive).

In the case of `CCCCC(=O)NC(Nc1cc(C)ccn1)(C(=O)OCC)C(F)(F)F` (stereo not drawn), the AC50 was 22.4 µM (active).

On to `Cc1ccc(Cn2nnc3c(=O)[nH]c(C4CCN(C(=O)Cc5cccs5)CC4)nc32)cc1`, for which the AC50 is 0.708 µM (active).

On to `C/C(=N\NC(=O)c1ccccc1C)c1ccc(NC(=O)c2cccs2)cc1`, for which the AC50 is 14.1 µM (active).

Consider `CC(=O)NC1(c2cccc(F)c2)CCN(CC(=O)NC2CCCCC2)CC1`, for which the AC50 entry was “inactive”.

On to `COc1ccccc1-c1ccc2ncnc(N3CCN(C)CC3)c2c1`, for which the activity, negative = inhibition was 1.65% [at 2.29 µM] (inactive).

In the case of `CCC(NC(=O)Nc1cc(OC)c(OC)c(OC)c1)(C(F)(F)F)C(F)(F)F`, the AC50 was 14.1 µM (active).

For the compound `COc1ccc(-n2c(=O)c(-c3ccc(Cl)cc3)nc3cnc(N4CCNCC4)nc32)cc1`, the AC50 result is “inactive”.

Consider `OCCN1CCN(CCOc2cccc(Cl)c2)CC1`, for which the AC50 result was “inactive”.

For `C#CCn1c(S(=O)(=O)Cc2ccc(OC)cc2)nc(-c2ccccc2)c1-c1ccccc1`, the AC50 was 2.82 µM (active).

For the compound `COc1ccc(OC)c(C2C(C(=O)Nc3nc4ccccc4s3)=C(C)NC3=C2C(=O)CCC3)c1` (stereo not drawn), the AC50 was 0.631 µM (active).

In the case of `O=c1c(-c2ccc(Cl)cc2)nc2cnc(N3CCNCC3)nc2n1Cc1cccs1`, the AC50 was 20 µM (active).

With `CCOC(=O)c1cc(NC(=O)c2ccc(C)cc2)c(=O)oc1-c1ccccc1`, the AC50 result is “inactive”.

As to `Cc1ccc(C(c2ccc(C)o2)c2cccc([N+](=O)[O-])c2O)o1`, the AC50 was 1.26 µM (active).

Consider `COc1ccccc1N1CCN(CCCNc2cc(=O)n(C)c(=O)n2C)CC1`, for which the concentration at half-maximal activity (AC50) entry was “inactive and 12.6 µM (active)”.

Consider `COc1ccc(-c2nc3cnc(OC)nc3n(-c3ccc(OC)cc3)c2=O)cc1`, for which the AC50 entry is “inactive”.

For `Cc1ccc(N2C(=O)CC(c3ccsc3)C3=C2CC(C)(C)CC3=O)cc1` (stereo not drawn), the AC50 was 3.98 µM (active).

As to `COc1ccc(C(N)=O)cc1NC(=O)c1cccc(F)c1`, the AC50 entry is “inactive”.

As for `CCOc1cc(NC(=S)Nc2cccc(C)c2)c(OCC)cc1NC(=O)CC(C)C`, the AC50 result is “inactive”.

In the case of `CC(C(=O)NC1CCCC1)N(C(=O)c1snc(C(N)=O)c1N)c1ccc2c(c1)OCCO2` (stereo not drawn), the AC50 was 12.6 µM (active).

As to `COc1ccc(C2/C(=C(/O)c3ccccc3)C(=O)C(=O)N2c2ccccn2)c(OC)c1` (stereo not drawn), the AC50 is 15.8 µM (active).

For `COC(=O)[C@@]1(Cc2ccccc2)[C@H]2c3cc(C(=O)N4CCCC4)n(Cc4cccc5ccccc45)c3C[C@H]2CN1C(=O)c1ccccc1`, the AC50 was 0.251 µM (active).

In the case of `CC1(C)S[C@@H]2[C@H](NC(=O)[C@@H](NC(=O)N3CCNC3=O)c3ccccc3)C(=O)N2[C@H]1C(=O)O`, the activity, negative = inhibition was -10.6% [at 25.6 µM] (inactive).

Turning to `CN(C)c1ncc2nc(CCc3ccccc3)c(=O)n(-c3ccccc3)c2n1`, the AC50 is 12.6 µM (active).

As to `Cc1ccc(C)n1C(Cc1ccccc1)C(=O)O` (stereo not drawn), the AC50 was 31.6 µM (active).

Regarding `Cc1ccnc2nc(C(=O)OCC(=O)Nc3ccc4c(c3)OC(F)(F)O4)nn12`, the AC50 result was “inactive”.

Take `O=C(NNC(=O)c1cccnc1)Nc1cccc2ccccc12`: the AC50 entry is “inactive”.

Turning to `Cc1ccc(C(CC(N)=O)c2ccco2)cc1` (stereo not drawn), the AC50 result is “inactive”.

Take `CN(C)CCC=C1c2ccccc2C=Cc2ccccc21`: the AC50 entry was “inactive”.

For `CC1CCCN(CCCNC(=O)C2CC(=O)N(c3ccc(F)c(Cl)c3)C2)C1` (stereo not drawn), the AC50 entry is “inactive”.

In the case of `O=C1Nc2ccccc2/C1=N/c1sc2c(c1C(=O)NCCc1ccccc1)CCCC2`, the AC50 was 3.98 µM (active).

With `O=C1NCCc2c1[nH]c1ccccc21`, the AC50 entry was “inactive”.

As to `c1cncc(-c2cncnc2NCc2cccs2)c1`, the activity, negative = inhibition was -1.39% [at 2.29 µM] (inactive).

As for `Brc1ccc([C@H]2CN3CCSC3=N2)cc1`, the AC50 entry was “inactive”.

As for `Cc1noc(NC(=O)Nc2ccccc2F)c1C#N`, the activity, negative = inhibition is -5.47% [at 11.4 µM] (inactive).

On to `CCN1CCc2nc(NC(=O)CC(c3ccccc3)c3ccccc3)sc2C1`, for which the half-maximal activity concentration (AC50) is 14.1 µM (active).

Regarding `COc1ccc(O[C@H]2C=C[C@@H](c3ccccc3)O[C@H]2CO/N=C2/c3cc(OC)ccc3O[C@@H](c3cccc(OC)c3)[C@H]2O)cc1`, the AC50 is 3.16 µM (active).

As to `c1ccc2c[n+](Cc3ccnc4ccccc34)ccc2c1`, the activity, negative = inhibition is -6.16% [at 11.4 µM] (inactive).

Regarding `O=C(CSc1nnc(COc2ccccc2)n1-c1ccccc1)c1ccccc1`, the AC50 was 10 µM (active).

For the compound `Cc1cnc(CNc2ncnc3ccc(-c4ccoc4)cc23)cn1`, the activity, negative = inhibition is 11.8% [at 2.29 µM] (inactive).

Turning to `O=C1CCCC=C1[C@@H](O)C1CCCCC1`, the activity, negative = inhibition is 14.2% [at 11.4 µM] (inactive).

`O=C(O)/C=C\C(=O)Nc1ccccn1`: the activity, negative = inhibition is 25.1% [at 11.4 µM] (inactive).

Take `Cc1ccc(CN2CC34C=CC(O3)C(C(=O)NCc3ccco3)C4C2=O)cc1` (stereo not drawn): the AC50 entry is “inactive”.

Regarding `CCC(O)CNc1nc(-n2nc(C)cc2C)nc2sc3c(c12)CC(C)(C)OC3` (stereo not drawn), the AC50 was 14.1 µM (active).

With `O=[N+]([O-])c1nccn1C[C@H](O)CN1CCCCC1`, the activity, negative = inhibition is 0.319% [at 11.4 µM] (inactive).

As to `CS(=O)(=O)c1ccccc1-c1nc(-c2cc(C(F)(F)F)cc(C(F)(F)F)c2)no1`, the AC50 result was “inactive”.

As to `Nc1nc2c(c(=O)[nH]1)N(C=O)[C@H](CNc1ccc(C(=O)N[C@@H](CCC(=O)O)C(=O)O)cc1)CN2`, the activity, negative = inhibition is 5.94% [at 25.6 µM] (inactive).

As for `CCOC(=O)c1oc2ccccc2c1NC(=O)c1cc(OC)cc(OC)c1`, the AC50 was 14.1 µM (active).

Consider `CO[C@@H]1COC(=O)CC=C[C@@H](C)[C@@H]2C=C[C@H](O)[C@@H](COC(=O)[C@H](C)NC(=O)CC=C[C@H]1C)O2`, for which the activity, negative = inhibition was -4.45% [at 11.4 µM] (inactive).

With `O=C(COc1ccccc1)Nc1cc(C(F)(F)F)ccc1N1CCCC1`, the AC50 was 14.1 µM (active).

Regarding `O=C(NNC(=O)c1ccncc1)c1ccncc1`, the activity, negative = inhibition was 0.511% [at 11.4 µM] (inactive).

In the case of `Cc1ccc(SCCNC(=O)c2ccc(C)c(S(=O)(=O)Nc3ccccc3C)c2)cc1`, the AC50 is 4.47 µM (active).

Consider `Clc1ccccc1C(Nc1cnccn1)Nc1cnccn1`, for which the activity, negative = inhibition was 1.92% [at 11.4 µM] (inactive).

Regarding `COc1ccccc1NC(=O)CN1CCN(CC(=O)Nc2ccc(OCc3ccccc3)cc2)CC1`, the AC50 is 2.24 µM (active).

On to `O=C(c1ccco1)N1CCC2(CCN(Cc3ccccc3)CC2)CC1`, for which the AC50 entry is “inactive”.

With `CCN(CC)S(=O)(=O)N1CCC(C(=O)NCc2ccc(C)cc2)CC1`, the AC50 result is “inactive”.

For orientation: AC50 means the concentration at which the activity in the assay is half-maximal.

For the origin of these results see PubChem BioAssay AID1851 (National Center for Advancing Translational Sciences (NCATS), 2009).
